Measured values reported in the supplement of paper PMC11001985.

These targets were tested with C#CCNC(=O)CCSSCCC(=O)NCCc1ccc(C=O)c(C=O)c1 (assay: lysine labeling ratio R10:1 (500 µM / 50 µM probe), SILAC-ABPP in living cells; higher = lower intrinsic lysine reactivity toward the probe, active = 2 or less). Conditions: HeLa; probe concentrations 500 vs 50 µM.
In short: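 Measurements came from LC-MS/MS on a TIMS-TOF Pro of mixed SILAC light and heavy HeLa lysates after click to biotin-azide, trypsin digestion, neutravidin capture, DTT release and alkylation. Before lysis, the living cells sat in PBS at room temperature with 50 µM or 500 µM of an alkyne-tagged, disulfide-linked lysine probe, and labels were swapped forward and reverse. R per lysine is the median across both swap directions of the filtered median high-probe/low-probe MS1 peptide ratio. The cap is 20.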

Chain of UniProt P35579 (P35579 whole entry): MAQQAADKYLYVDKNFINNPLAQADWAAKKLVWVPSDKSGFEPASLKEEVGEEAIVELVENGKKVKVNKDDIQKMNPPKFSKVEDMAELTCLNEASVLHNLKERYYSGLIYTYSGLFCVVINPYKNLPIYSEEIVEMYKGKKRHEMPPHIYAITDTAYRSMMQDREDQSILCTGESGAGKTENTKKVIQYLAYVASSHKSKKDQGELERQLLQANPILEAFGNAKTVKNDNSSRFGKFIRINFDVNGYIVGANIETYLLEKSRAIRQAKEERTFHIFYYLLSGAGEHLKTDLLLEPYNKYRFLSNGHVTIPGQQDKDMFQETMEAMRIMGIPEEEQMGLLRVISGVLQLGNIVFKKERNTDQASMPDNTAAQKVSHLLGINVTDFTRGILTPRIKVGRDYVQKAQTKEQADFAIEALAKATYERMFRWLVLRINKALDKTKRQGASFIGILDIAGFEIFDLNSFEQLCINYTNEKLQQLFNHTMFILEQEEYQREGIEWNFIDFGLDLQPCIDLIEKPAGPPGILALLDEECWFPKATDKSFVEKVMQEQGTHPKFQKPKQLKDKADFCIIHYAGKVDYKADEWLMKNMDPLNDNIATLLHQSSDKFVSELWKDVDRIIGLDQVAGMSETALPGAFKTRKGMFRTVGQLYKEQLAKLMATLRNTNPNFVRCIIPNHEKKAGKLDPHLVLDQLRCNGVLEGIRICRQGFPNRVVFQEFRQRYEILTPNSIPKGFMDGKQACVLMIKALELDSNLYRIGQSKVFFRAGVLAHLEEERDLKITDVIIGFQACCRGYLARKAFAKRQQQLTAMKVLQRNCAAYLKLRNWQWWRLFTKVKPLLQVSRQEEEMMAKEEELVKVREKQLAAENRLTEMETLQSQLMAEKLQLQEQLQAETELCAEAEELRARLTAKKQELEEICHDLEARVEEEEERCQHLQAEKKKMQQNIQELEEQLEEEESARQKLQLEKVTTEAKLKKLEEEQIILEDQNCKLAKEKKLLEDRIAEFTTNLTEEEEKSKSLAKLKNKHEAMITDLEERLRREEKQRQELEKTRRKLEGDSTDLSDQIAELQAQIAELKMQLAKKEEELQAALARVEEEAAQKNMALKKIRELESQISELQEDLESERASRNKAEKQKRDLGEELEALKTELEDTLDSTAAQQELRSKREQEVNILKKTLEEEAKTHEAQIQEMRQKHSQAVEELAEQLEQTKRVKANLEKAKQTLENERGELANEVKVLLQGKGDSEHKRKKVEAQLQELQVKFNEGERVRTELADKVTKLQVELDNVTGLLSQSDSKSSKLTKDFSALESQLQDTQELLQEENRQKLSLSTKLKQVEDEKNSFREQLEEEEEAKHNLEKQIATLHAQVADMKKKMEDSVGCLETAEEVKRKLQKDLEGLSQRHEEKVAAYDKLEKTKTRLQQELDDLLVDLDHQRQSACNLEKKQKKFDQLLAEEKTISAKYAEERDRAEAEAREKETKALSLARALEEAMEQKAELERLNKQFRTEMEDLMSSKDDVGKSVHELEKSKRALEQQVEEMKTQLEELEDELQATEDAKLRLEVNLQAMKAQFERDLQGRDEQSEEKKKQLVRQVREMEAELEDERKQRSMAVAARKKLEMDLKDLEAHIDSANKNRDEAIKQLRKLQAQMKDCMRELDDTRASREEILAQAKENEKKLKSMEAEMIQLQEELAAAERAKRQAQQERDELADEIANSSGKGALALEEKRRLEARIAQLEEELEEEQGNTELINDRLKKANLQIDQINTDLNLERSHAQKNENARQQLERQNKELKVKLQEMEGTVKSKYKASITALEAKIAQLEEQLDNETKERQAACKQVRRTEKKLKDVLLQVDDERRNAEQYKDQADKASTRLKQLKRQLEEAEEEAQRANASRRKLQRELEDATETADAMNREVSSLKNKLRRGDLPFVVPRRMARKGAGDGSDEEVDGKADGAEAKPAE
Chain of UniProt O43854 (O43854 whole entry): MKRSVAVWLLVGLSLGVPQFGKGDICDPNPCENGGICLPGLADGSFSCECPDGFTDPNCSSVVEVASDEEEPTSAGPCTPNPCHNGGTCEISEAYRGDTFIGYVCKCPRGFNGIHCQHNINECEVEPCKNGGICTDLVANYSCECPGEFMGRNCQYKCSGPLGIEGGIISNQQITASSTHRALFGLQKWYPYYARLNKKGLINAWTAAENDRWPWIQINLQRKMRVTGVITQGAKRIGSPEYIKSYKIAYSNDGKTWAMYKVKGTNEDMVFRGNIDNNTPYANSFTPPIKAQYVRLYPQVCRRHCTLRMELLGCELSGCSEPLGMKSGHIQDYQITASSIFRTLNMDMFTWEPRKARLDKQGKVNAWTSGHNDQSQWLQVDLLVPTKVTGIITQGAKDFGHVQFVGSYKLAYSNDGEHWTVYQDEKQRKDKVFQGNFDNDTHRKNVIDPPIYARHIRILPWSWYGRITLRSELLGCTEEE
Chain of UniProt Q13332 (Q13332 whole entry): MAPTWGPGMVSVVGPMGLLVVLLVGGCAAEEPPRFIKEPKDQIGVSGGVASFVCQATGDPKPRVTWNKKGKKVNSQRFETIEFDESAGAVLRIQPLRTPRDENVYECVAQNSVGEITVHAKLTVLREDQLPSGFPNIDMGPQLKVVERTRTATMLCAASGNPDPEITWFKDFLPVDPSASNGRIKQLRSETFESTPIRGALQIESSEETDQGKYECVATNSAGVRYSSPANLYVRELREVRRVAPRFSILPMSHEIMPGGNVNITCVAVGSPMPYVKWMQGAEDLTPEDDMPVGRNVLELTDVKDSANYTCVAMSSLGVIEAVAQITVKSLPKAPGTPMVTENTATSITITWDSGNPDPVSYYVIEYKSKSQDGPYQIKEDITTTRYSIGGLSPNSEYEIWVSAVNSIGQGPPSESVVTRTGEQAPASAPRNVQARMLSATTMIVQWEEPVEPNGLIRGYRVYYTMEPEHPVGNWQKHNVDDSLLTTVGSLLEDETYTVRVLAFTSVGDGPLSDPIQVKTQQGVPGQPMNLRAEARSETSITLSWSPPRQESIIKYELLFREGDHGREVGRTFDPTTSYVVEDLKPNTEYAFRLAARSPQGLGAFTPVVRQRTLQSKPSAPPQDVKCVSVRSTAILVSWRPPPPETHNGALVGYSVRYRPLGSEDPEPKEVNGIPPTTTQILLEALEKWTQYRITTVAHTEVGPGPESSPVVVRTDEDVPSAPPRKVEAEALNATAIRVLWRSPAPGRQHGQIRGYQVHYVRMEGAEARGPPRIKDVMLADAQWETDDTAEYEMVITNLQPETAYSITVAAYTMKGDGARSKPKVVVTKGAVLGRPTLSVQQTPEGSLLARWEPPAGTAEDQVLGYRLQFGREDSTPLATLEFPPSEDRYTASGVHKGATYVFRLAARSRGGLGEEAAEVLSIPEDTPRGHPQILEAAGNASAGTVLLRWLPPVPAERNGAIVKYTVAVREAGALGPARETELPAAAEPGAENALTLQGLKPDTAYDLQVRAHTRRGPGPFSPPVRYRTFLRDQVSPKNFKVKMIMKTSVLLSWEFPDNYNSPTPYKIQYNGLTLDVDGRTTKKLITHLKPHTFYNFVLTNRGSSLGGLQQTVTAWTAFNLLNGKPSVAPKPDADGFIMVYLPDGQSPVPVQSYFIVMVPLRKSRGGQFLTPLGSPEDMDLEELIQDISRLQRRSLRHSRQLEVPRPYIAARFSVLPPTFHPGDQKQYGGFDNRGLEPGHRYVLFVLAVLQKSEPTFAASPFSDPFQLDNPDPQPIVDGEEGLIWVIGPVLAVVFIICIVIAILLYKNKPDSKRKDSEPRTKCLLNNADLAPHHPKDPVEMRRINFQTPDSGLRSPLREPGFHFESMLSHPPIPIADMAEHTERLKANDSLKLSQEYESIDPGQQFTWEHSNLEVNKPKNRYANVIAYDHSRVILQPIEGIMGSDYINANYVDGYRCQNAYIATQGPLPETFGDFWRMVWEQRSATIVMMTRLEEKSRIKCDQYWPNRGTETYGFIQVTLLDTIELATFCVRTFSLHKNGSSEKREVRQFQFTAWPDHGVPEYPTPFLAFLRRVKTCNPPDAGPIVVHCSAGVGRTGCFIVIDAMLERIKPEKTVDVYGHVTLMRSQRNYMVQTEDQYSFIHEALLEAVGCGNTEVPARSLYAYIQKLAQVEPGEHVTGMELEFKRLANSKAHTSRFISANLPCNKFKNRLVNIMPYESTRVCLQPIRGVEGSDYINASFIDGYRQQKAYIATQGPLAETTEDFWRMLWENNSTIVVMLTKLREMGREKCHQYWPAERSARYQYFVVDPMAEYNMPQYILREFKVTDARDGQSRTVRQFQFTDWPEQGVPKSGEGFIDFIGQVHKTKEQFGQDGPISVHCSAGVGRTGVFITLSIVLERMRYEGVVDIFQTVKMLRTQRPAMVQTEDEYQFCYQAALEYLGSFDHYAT
Chain of UniProt Q53GQ0 (Q53GQ0 whole entry): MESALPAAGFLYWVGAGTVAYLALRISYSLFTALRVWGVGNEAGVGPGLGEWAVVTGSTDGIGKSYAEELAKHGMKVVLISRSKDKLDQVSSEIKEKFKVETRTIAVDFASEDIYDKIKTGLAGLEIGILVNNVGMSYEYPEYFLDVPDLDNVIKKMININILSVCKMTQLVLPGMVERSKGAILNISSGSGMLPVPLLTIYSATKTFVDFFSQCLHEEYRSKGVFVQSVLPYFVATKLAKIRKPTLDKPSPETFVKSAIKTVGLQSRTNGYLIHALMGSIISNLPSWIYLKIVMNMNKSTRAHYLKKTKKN
Chain of UniProt P0C0S5 (P0C0S5 whole entry): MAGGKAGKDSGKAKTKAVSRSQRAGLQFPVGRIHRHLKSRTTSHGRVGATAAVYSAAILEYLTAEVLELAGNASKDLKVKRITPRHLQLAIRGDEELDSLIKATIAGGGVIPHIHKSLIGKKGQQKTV
Chain of UniProt P61981 (P61981 whole entry): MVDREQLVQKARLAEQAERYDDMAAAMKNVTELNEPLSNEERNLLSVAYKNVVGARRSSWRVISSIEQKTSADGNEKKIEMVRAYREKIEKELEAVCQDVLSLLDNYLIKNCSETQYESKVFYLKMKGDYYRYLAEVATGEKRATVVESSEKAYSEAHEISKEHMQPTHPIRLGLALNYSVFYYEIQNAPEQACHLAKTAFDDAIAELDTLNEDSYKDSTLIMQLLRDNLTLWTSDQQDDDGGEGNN

Lysine labeling ratio R10:1, inactive:
CCT3 (lysine site: K381) (UniProt P49368) 2.81
LAMA5 (lysine site: K1854) (UniProt O15230) 3.02
HNRNPM (lysine site: K381) (UniProt P52272) 5.22
UniProt Q8WXI7 (lysine site: K13676) 3.84
UniProt P16144 (lysine site: K219) 4.33
CTNNA1 (lysine site: K16) (UniProt P35221) 3.72
PTBP1 (lysine site: K428) (UniProt P26599) 3.97
EDIL3 (lysine site: K290) (UniProt O43854) 2.39
CD47 (lysine site: K130) (UniProt Q08722) 3.14
VASN (lysine site: K506) (UniProt Q6EMK4) 5.1
EPHB2 (lysine site: K158) (UniProt P29323) 2.25
TMEM109 (lysine site: K46) (UniProt Q9BVC6) 3.23
CD109 (lysine site: K567) (UniProt Q6YHK3) 3.37
GSN (lysine site: K239) (UniProt P06396) 4.08
UniProt P05186 (lysine site: K74) 6.22
PTPRS (lysine site: K1001) (UniProt Q13332) 4.13
UniProt P61981 (lysine site: K142) 3.71
NRP1 (lysine site: K538) (UniProt O14786) 2.73
RAB13 (lysine site: K58) (UniProt P51153) 13.2
UniProt P62899 (lysine site: K75) 2.92
MSN (lysine site: K538) (UniProt P26038) 4.98
CACNA2D1 (lysine site: K634) (UniProt P54289) 3.07
SPTAN1 (lysine site: K190) (UniProt Q13813) 4.11
LAMC1 (lysine site: K1093) (UniProt P11047) 2.13
SLC4A2 (lysine site: K975) (UniProt P04920) 2.29
ROBO1 (lysine site: K137) (UniProt Q9Y6N7) 5.8
EDIL3 (lysine site: K444) (UniProt O43854) 3.53

Lysine labeling ratio R10:1, active:
TFRC (lysine site: K665) (UniProt P02786) 1.78
UniProt P0C0S5 (lysine site: K14) 1.12
MYH9 (lysine site: K613) (UniProt P35579) 1.78
GPC1 (lysine site: K461) (UniProt P35052) 1.89
GAPDH (lysine site: K227) (UniProt P04406) 1.76
NSUN2 (lysine site: K257) (UniProt Q08J23) 1.71
EEF1G (lysine site: K241) (UniProt P26641) 1.4
HMGN2 (lysine site: K16) (UniProt P05204) 1.78
HSD17B12 (lysine site: K261) (UniProt Q53GQ0) 1.88
MYO1C (lysine site: K781) (UniProt O00159) 1.34
MYH9 (lysine site: K1724) (UniProt P35579) 1.66
PTPRS (lysine site: K144) (UniProt Q13332) 1.57
IGF1R (lysine site: K665) (UniProt P08069) 1.28
